Experimental data taken from PubChem BioAssay (Tox21).
Results filed as inconclusive are left out. Activity calls are given as the source filed them. The call rests on the fitted dose curve.

Each molecule was assayed against Peroxisome proliferator-activated receptor delta (Homo sapiens) (UniProt Q03181) (assay: qHTS assay to identify small molecule agonists of the peroxisome proliferator-activated receptor delta (PPARd) signaling pathway (AID 743212)). Settings: HEK293H PPARd-UAS-bla, beta-lactamase FRET ratio, 17 h; series mostly up to 62.6 µM; activation: at the top concentration.
Peroxisome proliferator-activated receptor delta (Homo sapiens), sequence (Q03181 whole entry, looked up): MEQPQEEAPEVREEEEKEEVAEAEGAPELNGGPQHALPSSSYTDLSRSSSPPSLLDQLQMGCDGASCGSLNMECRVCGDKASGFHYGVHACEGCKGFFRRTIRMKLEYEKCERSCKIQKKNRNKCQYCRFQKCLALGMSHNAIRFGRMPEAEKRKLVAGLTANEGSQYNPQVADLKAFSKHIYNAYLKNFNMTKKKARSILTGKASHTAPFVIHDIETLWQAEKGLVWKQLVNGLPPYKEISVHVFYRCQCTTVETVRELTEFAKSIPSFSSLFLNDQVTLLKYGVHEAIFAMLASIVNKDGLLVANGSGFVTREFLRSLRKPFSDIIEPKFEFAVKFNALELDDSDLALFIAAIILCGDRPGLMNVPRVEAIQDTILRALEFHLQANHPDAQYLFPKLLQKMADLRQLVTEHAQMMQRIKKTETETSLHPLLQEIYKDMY
Description: U.S. Tox21 Program National Center for Advancing Translational Sciences [NCATS] NIH Chemical Genomics Center [NCGC] U.S. Environmental Protection Agency [EPA] National Institutes of Environmental Health Sciences [NIEHS] National Toxicology Program [NTP] U.S. Food and Drug Administration [FDA] Tox21 Assay Overview: The peroxisome proliferator-activated receptors (PPARs) are lipid-activated transcription factors of the nuclear receptor superfamily with three distinct subtypes namely PPAR alpha, PPAR delta (PPARd) and PPAR gamma. All these subtypes heterodimerizes with Retinoid X receptor (RXR) and have different physiological functions. […] To identify the compounds that activate PPAR-delta signaling, GeneBLAzer PPAR delta UAS-bla HEK293H cell line (Invitrogen, Carlsbad, CA, USA) containing a beta-lactamase reporter gene under the control of an Upstream Activator Sequence (UAS) was used to screen the Tox21 compound library.
Tox21 Assay Protocol Summary: PPARd-bla cells were dispensed at 3000 cells/6uL/well in 1536-well black wall/clear bottom plates using a Multidrop Combi (Thermo Fisher Scientific, Waltham, MA) dispenser. After the assay plates were incubated at 37 C and 5% CO2 for 5 h, 23 nL of compounds dissolved in DMSO, positive controls or DMSO only was transferred to the assay plate by a Pintool station (Kalypsys, San Diego, CA). The assay plates were incubated at 37C for 17 h. After 1 uL of LiveBLAzerTM B/G FRET substrate was added using a Bioraptr Flying Reagent Dispenser (FRD) workstation (Beckman Coulter, Indianapolis, IN, USA), the plates were incubated at room temperature for 2 h, and fluorescence intensity was measured by an Envision plate reader (PerkinElmer, Shelton, CT).
On the % scale 0 is the no-effect control and ±100 the full control effect.

SMILES	activation
C[C@]12CCC(=O)C=C1CC[C@@H]1[C@@H]2CC[C@@]2(C)[C@H]1CC[C@]2(O)C(=O)CO	-7.34% (inactive)
CN1CCC[C@@H]1Cc1c[nH]c2ccc(CCS(=O)(=O)c3ccccc3)cc12	-2.77% (inactive)
CN1CCN(c2c(F)cc3c(=O)c(C(=O)O)cn4c3c2SCC4)CC1	0.77% (inactive)
O=C(O)[C@@H](O)[C@H](O)[C@H](O)[C@@H](O)C(=O)O	0.231% (inactive)
CCCNC(C)(C)COC(=O)c1ccccc1	7.72% (inactive)
CCCS(=O)c1ccc2nc(NC(=O)OC)[nH]c2c1 (stereo not given)	-4.43% (inactive)
O=C(O)C(=O)Cc1c[nH]c2ccccc12	0.857% (inactive)
CCN(CC)CCNC(=O)COc1ccc(Cl)cc1	0.608% (inactive)
NS(=O)(=O)c1cc(-c2nn[nH]n2)c(NCc2cccs2)cc1Cl	1.69% (inactive)
CCCCC(CC)COC(=O)COc1cc(Cl)c(Cl)cc1Cl (stereo not given)	1.09% (inactive)
OCCN1CCN(CCO)CC1	1.19% [at 81.1 µM] (inactive)
CC(C)C1=CC2=CC[C@@H]3[C@](C)(CCC[C@@]3(C)C(=O)O)[C@H]2CC1	-3.64% (inactive)
CCc1cc2cc(OC)c(OC)cc2c(Cc2ccccc2)n1	0.778% (inactive)
CCCOc1ccc2c(c1)CC[C@@H]1[C@@H]2CC[C@]2(C)C(OC)CC[C@@H]12 (stereo not given in full)	1.42% (inactive)
CC(C)(C)c1cccc(O)c1	0.676% (inactive)
OCC(CBr)(CBr)CBr	2.92% (inactive)
CCNCCO	-0.913% (inactive)
Cc1cn([C@@H]2O[C@H](CO)[C@@H](O)[C@@H]2F)c(=O)[nH]c1=O	1.02% (inactive)
O=C(C(Cl)Cl)N1CCOC12CCCCC2	2.9% (inactive)
CCOC(=O)[C@H](CCc1ccccc1)N[C@@H](C)C(=O)N1Cc2cc(OC)c(OC)cc2C[C@H]1C(=O)O	-5.86% (inactive)

SMILES	activation
CCN(CC)CCOc1ccc(Cc2ccccc2)cc1	0.776% (inactive)
O=C(CC(=O)C(F)(F)F)c1ccccc1	5.63% [at 81.1 µM] (inactive)
O=C(Cl)c1cccc([N+](=O)[O-])c1	-0.0735% (inactive)
Cc1cccc(C)c1NC(=O)CN1CCCCCC1	1.03% (inactive)
CC(C)C[C@H](NC(=O)OCC1c2ccccc2-c2ccccc21)C(=O)O	0.0121% (inactive)
CCC(=O)O[C@]1(C(=O)SCF)[C@H](C)C[C@H]2[C@@H]3C[C@H](F)C4=CC(=O)C=C[C@]4(C)[C@@]3(F)[C@@H](O)C[C@@]21C	0.042% (inactive)
CC/C=C\CCOC(=O)CCCCC	-3.5% (inactive)
COC(=O)C(C)O (stereo not given)	1.8% [at 81.1 µM] (inactive)
C=C(C)C(=O)OCCOP(=O)(O)O	-1.05% [at 81.1 µM] (inactive)
Cc1nc(N)nc(N)c1-c1ccc(Cl)c(Cl)c1	-2.53% (inactive)
CCOC(=O)COc1ccc2c(c1)CC(NCC(O)c1cccc(Cl)c1)CC2 (stereo not given)	1.02% (inactive)
O=c1[nH]c(=O)n([C@H]2C[C@H](O)[C@@H](CO)O2)cc1C(F)(F)F	1.24% (inactive)
CC(=O)OC1C2(C)CCC(C2)C1(C)C (stereo not given)	0.31% (inactive)
Cc1ccc([N+](=O)[O-])cc1Cl	-2.65% [at 81.1 µM] (inactive)
NCCC(O)(P(=O)(O)O)P(=O)(O)O	-2.94% (inactive)
FC(F)(F)c1ccccc1	0.673% (inactive)
Oc1ccccc1C=NCc1ccccc1	0.189% (inactive)
COc1ccc(S(=O)(=O)Nc2nnc(CC(C)C)s2)cc1	0.347% (inactive)
CC(CNC1CCCCC1)OC(=O)c1ccccc1 (stereo not given)	-0.021% (inactive)
FC(F)(F)C(Cl)(Cl)Cl	0.753% (inactive)
